Assay results reported in PubChem BioAssay (NCI).
The panel holds about 79,000 compounds, 15% with a hit somewhere; the sample as a whole holds those more often. Active and inactive are the calls of the source. Cut-off read from the data, not from the text of the source: active = growth inhibition above about 70%; inactive = the rest.

How the values were obtained:
[1] = NCI Yeast Anticancer Drug Screen. Data for the rad50 strain (AID 155);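 note: 0% = growth of vehicle-only cultures of the same strain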; details: S. cerevisiae rad50 strain growth inhibition; at 50.0 µM; stronger effect = higher value
Procedure, shortened: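 DNA repair mutant yeast, compound exposure, growth read-out; inhibition is taken relative to vehicle.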

[2] = NCI Yeast Anticancer Drug Screen. Data for the mec2-1 strain (AID 157); details: S. cerevisiae mec2-1 strain, at 50.0 µM, stronger effect = higher value
Procedure, shortened: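 Test agents were screened against the mec2-1 yeast strain, with defined DNA repair or cell cycle alteration. Growth was scored as inhibition against vehicle-only controls.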

[3] = NCI Yeast Anticancer Drug Screen. Data for the sgs1 mgt1 strain (AID 161);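 note: 0% = growth of cultures given vehicle only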; details: S. cerevisiae sgs1 mgt1 strain, at 50.0 µM, stronger effect = higher value
Procedure, shortened: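 Genetically altered yeast, compound exposure, growth inhibition relative to vehicle.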

[4] = NCI Yeast Anticancer Drug Screen. Data for the cln2 rad14 strain (AID 165);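 note: 0% = growth equal to vehicle treated cultures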; details: S. cerevisiae cln2 rad14 strain, at 50.0 µM, stronger effect = higher value
Procedure, shortened: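 Growth of compound-exposed yeast (cln2 rad14 genotype) measured and expressed as inhibition relative to vehicle.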

[5] = NCI Yeast Anticancer Drug Screen. Data for the bub3 strain (AID 167); details: S. cerevisiae bub3 mutant strain, at 50.0 µM, stronger effect = higher value
Procedure, shortened: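 In this screen, a yeast mutant lacking normal mitotic checkpoint function is challenged with compound. Relative growth versus vehicle gives the inhibition value.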

[6] = NCI Yeast Anticancer Drug Screen. Data for the mlh1 rad18 strain (AID 175); details: S. cerevisiae mlh1 rad18 strain growth inhibition; at 50.0 µM; stronger effect = higher value
Procedure, shortened: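 In this whole-cell yeast screen, a strain with altered DNA damage repair is challenged with compound, and its growth is measured against matched vehicle-treated controls.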

Row | SMILES | growth inhibition [1] | growth inhibition [2] | growth inhibition [3] | growth inhibition [4] | growth inhibition [5] | growth inhibition [6]
1 | CNC1(C(N)=O)CCN(Cc2ccccc2)CC1 | -14.7% (inactive) | -10.3% (inactive) | -25.8% (inactive) | 0.75% (inactive) | -3.6% (inactive) | -8.35% (inactive)
2 | O=C(c1ccc(Cl)c(Cl)c1)n1c2ccccc2c2ccccc21 | -0.65% (inactive) | -47.5% (inactive) | -12.3% (inactive) | 3.8% (inactive) | -4.1% (inactive) | 2.4% (inactive)
3 | c1ccc(C2=C(c3ccccn3)N=c3ccccc3=c3ccccc3=N2)nc1 | 2.4% (inactive) | 14.2% (inactive) | -1.15% (inactive) | -48.6% (inactive) | 3.65% (inactive) | -8.9% (inactive)
4 | CCCCn1cnc2c(SSc3ncnc4c3ncn4CCCC)ncnc21 | -11.6% (inactive) | -11.3% (inactive) | 5.1% (inactive) | 12% (inactive) | 22.4% (inactive) | 75.7% (active)
5 | CCN(CCO)CC(O)Cn1cnc2c(N)ncnc21 (configuration not stated) (tested in a mixture with another compound) | -10.6% (inactive) | 26.2% (inactive) | -11.8% (inactive) | 31.4% (inactive) | -1.95% (inactive) | 17.4% (inactive)
6 | O=C1C=CC(=O)N1CCCCN1C(=O)C=CC1=O | 18.8% (inactive) | 3.75% (inactive) | -17.9% (inactive) | -20.1% (inactive) | -14.4% (inactive) | -11.9% (inactive)
7 | C1=CCSC(Nc2ccccc2)=NC1 | 7.65% (inactive) | 3.35% (inactive) | -7.05% (inactive) | -2.6% (inactive) | 0.75% (inactive) | -5.85% (inactive)
8 | c1ccc(C2=NOC(c3ccccc3)N2C23CC4CC(CC(C4)C2)C3)cc1 (configuration not stated) | 2.9% (inactive) | 4.4% (inactive) | -17.5% (inactive) | 24.4% (inactive) | -13% (inactive) | 36.1% (inactive)
9 | NC(=O)Nc1ccc([N+](=O)[O-])cc1 | 4.65% (inactive) | -2.9% (inactive) | -2.6% (inactive) | -51.6% (inactive) | -11.9% (inactive) | 2.05% (inactive)
10 | c1cc(-c2cn3c(n2)SCC3)ccn1 | 15.5% (inactive) | 5.9% (inactive) | -12.8% (inactive) | 7.8% (inactive) | 25.2% (inactive) | 19.9% (inactive)
11 | O=C1OCC/C1=C1/Nc2ccccc2NC1=O | -13.1% (inactive) | -24% (inactive) | -8.1% (inactive) | -22.2% (inactive) | -16.4% (inactive) | -13.8% (inactive)
12 | O=C(O)/C(Cc1ccnc2ccccc12)=N\O | -1.35% (inactive) | 2.7% (inactive) | -15.4% (inactive) | -0.05% (inactive) | -22.7% (inactive) | 0.4% (inactive)
13 | COC(=O)C1(C)CCCC2(C)C3=CC(O)C4(C(C)C)OC4C3(O)CCC12 (configuration not stated) | -9.4% (inactive) | -41.6% (inactive) | -8.15% (inactive) | 5.65% (inactive) | -21.9% (inactive) | -8.2% (inactive)
14 | O=C(/N=C1\N=Nc2nc(C(C(=O)c3cccc([N+](=O)[O-])c3Cl)c3nc4n(c3O)/C(=N/C(=O)Nc3ccc(Cl)cc3)N=N4)c(O)n21)Nc1ccc(Cl)cc1 (configuration not stated) | 9.35% (inactive) | -8.2% (inactive) | 5.25% (inactive) | -6.65% (inactive) | 0.7% (inactive) | 7.1% (inactive)
15 | C=CCNC(=O)c1ccccc1OCC(=O)O | -12.7% (inactive) | -37.3% (inactive) | -8.75% (inactive) | -8.1% (inactive) | -29.1% (inactive) | 1.4% (inactive)
16 | CN(C)c1ccc(/C=C(/C(=O)O)c2csc(-c3nc(/C(=C\c4ccc(N(C)C)cc4)C(=O)O)cs3)n2)cc1 | 34.8% (inactive) | 9.45% (inactive) | 10.2% (inactive) | -19.8% (inactive) | 13.2% (inactive) | 25.4% (inactive)
17 | CC1(C#N)C(C#N)(C#N)C1(C#N)C#N | -0.05% (inactive) | -3.35% (inactive) | -10.8% (inactive) | -13.2% (inactive) | -30.1% (inactive) | -21.1% (inactive)
18 | CCOC(=O)/C(=C/c1cccc2ccccc12)P(=O)(OCC)OCC | 36.6% (inactive) | 50.9% (inactive) | 51.7% (inactive) | 29.4% (inactive) | 37.1% (inactive) | 52.4% (inactive)
19 | CC1(C)OC2C(=O)O[C@H](CO)C2O1 (some centres not stated) | -2.7% (inactive) | 9.5% (inactive) | -2.9% (inactive) | 24.6% (inactive) | 7.3% (inactive) | 16.4% (inactive)
20 | CCOC(=O)c1ccc(-c2ccc(C(=O)OCC)cc2[N+](=O)[O-])c([N+](=O)[O-])c1 | 14.8% (inactive) | 12.8% (inactive) | 11.8% (inactive) | 17% (inactive) | 9.7% (inactive) | 15% (inactive)
21 | NC(N)=Nc1nc2ccccc2[nH]1 | 15.9% (inactive) | -2.85% (inactive) | 19.4% (inactive) | -26.4% (inactive) | 11.7% (inactive) | 18.1% (inactive)
22 | CCOc1ccc2nc(N=NC(C(C)=O)C(C)=O)sc2c1 | 26.9% (inactive) | 9.8% (inactive) | 1.3% (inactive) | 14.1% (inactive) | 5.55% (inactive) | 15.9% (inactive)
